# Screen size: about 5,500 compounds; about 2,000 (36%) were called active. Roughly 18% stayed inconclusive and do not appear here. Some of the results follow. Values without a mark were called inactive. No stated cut-off is given here; in the data, active means normalized growth mostly below about 0.91 (no sharp cut-off); inconclusive means no clear call, values can overlap the other calls; inactive means mostly above about 0.92.
# Test: chemical genetic growth profiling, strain panel (AID 1159580);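 further: tested at 20 µM; growth read once vehicle control cultures reached saturation at 30 °C; 1 = growth at the plate median or of vehicle wells; lower values mean less growth of the strain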
# Settings: S. cerevisiae deletion strains, growth OD
structure (smiles),measurement,setting,value
CCC1(O)C(=O)OCc2c1cc1n(c2=O)Cc2cc3ccccc3nc2-1 (stereo unspecified),normalized growth,"locus YAL013W, strain DEP1, hits give low values",0.872 (active)
same,normalized growth,"locus YAL040C, strain CLN3, hits give low values",0.953
same,normalized growth,"locus YCL061C, strain MRC1 (second series), hits give low values",0.977
same,normalized growth,"locus YDR363W, strain ESC2, hits give low values",0.724 (active)
same,normalized growth,"locus YER002W, strain NOP16, hits give low values",0.971
same,normalized growth,"locus YGR078C, strain PAC10, hits give low values",1.01
same,normalized growth,"locus YGR229C, strain SMI1, hits give low values",0.672 (active)
same,normalized growth,"locus YMR263W, strain SAP30, hits give low values",0.98
same,normalized growth,"locus YMR307W, strain GAS1, hits give low values",0.904 (active)
same,normalized growth,"locus YNL128W, strain TEP1, hits give low values",0.906
same,normalized growth,"locus YNL175C, strain NOP13, hits give low values",0.998
same,normalized growth,"locus YNL197C, strain WHI3, hits give low values",0.976
same,normalized growth,"locus YNL224C, strain SQS1, hits give low values",0.897 (active)
same,normalized growth,"locus YNL322C, strain KRE1, hits give low values",0.971
same,normalized growth,"locus YOR083W, strain WHI5 (second series), hits give low values",0.867 (active)
same,normalized growth,"locus YPL241C, strain CIN2, hits give low values",0.984

# Source: PubChem BioAssay AID1159580 (chemical genetic matrix, 2015)
